Screening results (PubChem BioAssay)
Most compounds without a hit are left out; they make up all but 10% or so of the library.
SARS PLpro yeast: qHTS of Yeast-based Assay for SARS-CoV PLP; S. cerevisiae expressing SARS-CoV PLpro, growth rescue; Potency, µM (top dose mostly 32.9 µM), hits mostly activators; 0.19% of 330,000 active; calls by dose curve; note: nearly all actives have a fitted effect of over 55% in size
NS1 function inh: qHTS Assay for Inhibitors of Influenza NS1 Protein Function | Potency, µM (doses to about 46.1 µM) | AID 2326, 2010 | 0.4% of 270,000 active; calls by dose curve; note: actives are rising curves; nearly all actives have a fitted effect of over 50% in size
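Growth recovery, yeast-based: influenza A NS1 expressed in S. cerevisiae causes slow growth, and suppressors are detected by OD600. The parent strain without NS1 is used as positive control.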
Pf growth 96h: Primary qHTS for delayed death inhibitors of the malarial parasite plastid, 96 hour incubation; P. falciparum luciferase reporter growth, 96 h; Potency, µM (titrated, usually from 28.7 µM), usual class: inhibitors; 6.9% of 320,000 active; AID 504834, 2011
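Two-generation exposure (96 h) targets delayed-death phenotype. Reporter parasites carrying integrated firefly luciferase, in red cells at 2% hematocrit and 0.05% parasitemia final, kept at 37 C, 5% CO2; luminescence loss indicates inhibition.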
Pf growth 48h: Primary qHTS for delayed death inhibitors of the malarial parasite plastid, 48 hour incubation; P. falciparum luciferase growth in erythrocytes, 48 h; Potency, µM (top dose mostly 28.7 µM), actives largely listed as inhibitors; 5.9% of 310,000 active
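First compound was added to culture medium, then infected red cells at 0.1% parasitemia and 2% hematocrit (final). After incubation at 37 C under 5% CO2, luciferase detection reagent was dispensed and light output recorded.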
Of the large screens only hits and unclear results are named; the others gave an inactive call. Unless noted, calls come from the whole dose curve; as a rule, active = well fitted inhibition curve with a large enough effect; inconclusive = small, poorly fitted or top-dose-only effect, or another doubt; inactive = no such curve, though single readings can be large or run the other way.

CCOC(=O)Cn1c(=O)c(F)cn(Cc2ccc(OC)c([N+](=O)[O-])c2)c1=O	Pf growth 96h 10µM
CN1CCN(S(=O)(=O)c2ccc(NC(=O)c3csc4ccccc34)cc2)CC1	Pf growth 48h 4.7µM (no result: Pf growth 96h)
COc1ccc(NC(=S)N2CCCCCC2)cc1OC	none (no result: NS1 function inh)
COC(=O)c1c(C(=O)OC)c(-c2cccc(Cl)c2)n2c1CS(=O)(=O)C2	none
Cc1cc(OCC(=O)N2CCC(C(=O)O)CC2)c2c(C)c(C)c(=O)oc2c1	none
COc1ccc(NC(=O)C2CCCN(S(=O)(=O)c3ccc4c(c3)CC(C)N4C(C)=O)C2)cc1 (configuration not stated)	Pf growth 48h 13.1µM
CCCCCN(C(=O)CCC(=O)OC(C)C(=O)Nc1cccc(C#N)c1)c1c(N)n(CCCC)c(=O)[nH]c1=O (configuration not stated)	none (no result: NS1 function inh)
C/C(=N\O)c1cc(Cl)ccc1O	none
Cc1ccc(S(=O)(=O)NCC(=O)OCc2ccccc2Br)cc1	Pf growth 96h 9.28µM
C#CCOCCOCCOCCNc1nc(N2CCN(C(=O)CCCCCCCCCCNC(=O)Cn3cc(CCCCCN)nn3)CC2)nc(N2CCN(C(=O)CCCCCCCCCCNC(=O)[C@H]([C@@H](C)CC)n3cc(CCCCN=C(N)N)nn3)CC2)n1	Pf growth 96h 3.29µM, Pf growth 48h 2.08µM (no result: NS1 function inh)
CCC(C(=O)N(C(C)C)C(C)C)c1ccccc1 (configuration not stated)	none (no result: NS1 function inh)
CCN1C(=NCCOC)N[C@@H](c2cccc(C(F)(F)F)c2)C(C(=O)OC)=C1C	Pf growth 96h 2.1µM
CC12CN3CC(C)(CN(C1)C3c1ccccc1F)C2 (configuration not stated)	Pf growth 48h inconclusive
CCOc1ccc(NC(=S)NCc2ccc3[nH]c(C)cc3c2)cc1	Pf growth 48h inconclusive (no result: NS1 function inh)
Nc1nc(SC/C=C\c2ccccc2)c2[nH]cnc2n1	none (no result: SARS PLpro yeast, Pf growth 96h, Pf growth 48h)
CN1CCN(c2ccccc2NC(=O)c2ccc(N3CCCCC3)c([N+](=O)[O-])c2)CC1	Pf growth 96h inconclusive, Pf growth 48h 13µM
COc1ccc(C(=O)COC(=O)c2cc(C)no2)c(OC)c1	none (no result: NS1 function inh)
Cc1nccc(-c2cccc(N/N=C(\C#N)C(=O)c3ccccc3)c2)n1	Pf growth 96h 5.2µM, Pf growth 48h 13µM
CCOc1ccc(C(C(=O)NCC2CCCO2)N(Cc2cccc(OC)c2)C(=O)c2snc(C(N)=O)c2N)cc1 (configuration not stated)	Pf growth 96h inconclusive, Pf growth 48h 13µM
CSc1nc2nc3c(cc2c(=O)[nH]1)C(O)Oc1ccc(C)cc1-3 (configuration not stated)	Pf growth 96h inconclusive, Pf growth 48h 1.3µM (no result: NS1 function inh)
CCCCn1c(=O)c(C=Nc2ccc(Cl)cc2)c(O)n(Cc2ccco2)c1=O	Pf growth 96h 9.3µM, Pf growth 48h 8.3µM
CC(=O)n1cc([C@H]2C=C(C(=O)N3CCN(Cc4ccccc4)CC3)O[C@@H](OCc3ccc(CO)cc3)C2)c2ccccc21	Pf growth 96h 2.9µM, Pf growth 48h inconclusive
CC(NC(=O)c1cc2ccccc2o1)c1ccccc1 (configuration not stated)	none
COc1ccc(-c2cn3cccnc3n2)cc1NC(=O)C(C)Oc1ccccc1 (configuration not stated)	SARS PLpro yeast inconclusive, Pf growth 48h 13.1µM
O=C(O)[C@H](CCc1ccccc1)N1C(=O)c2ccccc2C1=O	none (no result: SARS PLpro yeast, Pf growth 96h, Pf growth 48h)
CCOC(=O)C1CCN(C(c2cc3ccc(C)cc3[nH]c2=O)c2nnnn2C2CCCCC2)CC1 (configuration not stated)	Pf growth 48h 1µM (no result: Pf growth 96h)
OC(COC(c1ccc(Cl)cc1)c1ccc(Cl)cc1)CN1CCCC1 (configuration not stated)	Pf growth 96h 4.7µM, Pf growth 48h inconclusive (no result: SARS PLpro yeast)
COc1ccc(-c2csc3ncnc(N4CCN(c5ccccc5O)CC4)c23)cc1	none (no result: SARS PLpro yeast)
CCc1cccc(CC)c1NC(=O)C1SC(=Nc2ccccc2C)C(c2nc3ccccc3s2)=C1N (configuration not stated)	Pf growth 96h 7.4µM (no result: Pf growth 48h)
CC(C)(C)C(=O)c1cn(CC(=O)NCc2ccc3c(c2)OCO3)c2ccccc12	Pf growth 96h inconclusive (no result: Pf growth 48h)
CC(CCc1ccco1)NC(=O)CSc1cc(=O)n(C)c2ccccc12 (configuration not stated)	Pf growth 96h 4.15µM
C/C(=N\NC(=S)Nc1ccccc1)C1Cc2ccccc2C(=O)O1 (configuration not stated)	Pf growth 96h inconclusive, Pf growth 48h 10.4µM
COc1ccc(OCC(O)CNCCOc2ccccc2OC)c(C(C)(C)C)c1 (configuration not stated)	Pf growth 96h 3.7µM, Pf growth 48h 4.7µM
COc1ccc(-c2cn3cccnc3n2)cc1NC(=O)c1cccs1	Pf growth 96h 11.7µM
